Results reported in PubChem BioAssay AID1259313 (Sanford-Burnham Center for Chemical Genomics, 2017).
The whole screen tested about 340,000 compounds, of which about 8,500 (2.5%) were called active.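 The calls were made as follows: active = melting temperature shift of at least 10% of the positive control shift, at one fixed dose; inactive = the rest.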 The list comes from a sample in which actives are over-represented; it also holds similar structures and randomly drawn compounds.

The compounds below were run on Glutamate receptor ionotropic, NMDA 3A (GRIN3A) ligand-binding domain (assay: NR3A LBD thermal stabilization by compounds – biophysical, differential scanning fluorimetry, uHTS, primary screen (AID 1259313)). Details: at 25 µM, active compounds read high, 0% = protein alone, 100% = glycine-bound protein.

Compound	Tm shift relative to glycine control
COc1ccc(CCNC(=O)C(=O)NCc2ccccc2C)cc1OC	-1.17% (inactive)
CC(C)=CCc1c(O)c(CC=C(C)C)c2occ(-c3ccc(O)cc3)c(=O)c2c1O	31.4% (active)
CCCOc1ccc(C(=O)NCCc2ccccc2)cc1	25.8% (active)
CC(C)C(=O)Nc1cccc(NC(=O)c2ccc([N+](=O)[O-])cc2Cl)c1	-1.57% (inactive)
Cc1ccc(C)c(NC(=S)NNC(=O)c2csc(C)c2)c1	1.94% (inactive)
CCc1ccccc1NC(=O)CN(c1ccc(OC)cc1OC)S(=O)(=O)c1ccccc1[N+](=O)[O-]	-2.68% (inactive)
COc1ccc2oc(=O)cc(-c3cc4ccccc4o3)c2c1	-4.08% (inactive)
Cn1cc(S(=O)(=O)NC(c2ccccc2)c2ccccc2)c(=O)n(C)c1=O	-0.16% (inactive)
O=C(CN1CCN(c2ccc(F)cc2)CC1)Nc1cccc(C(F)(F)F)c1	-4.33% (inactive)
O=C(CN1C(=O)c2cccnc2Oc2ccc(Cl)cc21)NCCc1ccccc1	0.65% (inactive)
O=S(=O)(c1ccc(Cl)cc1)N1CCCN(c2ccc(C(F)(F)F)cn2)CC1	-4.38% (inactive)
CSc1ccccc1-c1nnc(-c2ccc(Cl)cc2)o1	0.54% (inactive)
Cc1ccc(-c2nn(-c3ccccc3)cc2/C=C2\SC(=S)N(CCCCCC(=O)O)C2=O)o1	-394% (inactive)
CSc1ncccc1C(=O)Nc1nc2ccc(F)cc2s1	11.6% (active)
Cc1c(Cl)c([N+](=O)[O-])nn1CC(=O)NCCCN1CCOCC1	-0.8% (inactive)
CCN(CC)c1ccc(NC(=O)C2CCC(CNc3c(N4CCCC4)c(=O)c3=O)CC2)c(C)c1 (stereo not drawn)	1.77% (inactive)
C=CCn1c(SCc2ccc(Cl)c(Cl)c2)nnc1C(CO)NC(=O)c1ccc(OC)cc1 (stereo not drawn)	-6.08% (inactive)
COc1ccc(CN(C)Cc2nc3cc(OC)c(OC)cc3c(=O)[nH]2)c(OC)c1	-1.12% (inactive)
CC1(c2ccccc2)NC(=O)N(CC(=O)Nc2cc(Cl)ccc2N2CCOCC2)C1=O (stereo not drawn)	0.96% (inactive)
CC(C)=CCN1CCN(Cc2ccc(Oc3ncccn3)cc2)CC1CCO (stereo not drawn)	0.09% (inactive)

Compound	Tm shift relative to glycine control
COc1cc(CN(C)Cc2nc3cc(C(F)(F)F)ccc3c(=O)[nH]2)ccc1OC(F)F	0.52% (inactive)
O=C(CCC(=O)NNc1nc2ccccc2c2nc(-c3ccccc3)nn12)NCCCN1CCCC1=O	0.34% (inactive)
O=C(CNC(=O)c1ccc(Br)o1)Nc1ccccc1	2.09% (inactive)
CCN1CCN(c2nc(Nc3cc(OC)ccc3OC)nc(Nc3cc(OC)ccc3OC)n2)CC1	-2.4% (inactive)
O=C(NN=Cc1ccccc1O)NN=Cc1ccccc1O	29.9% (active)
C/C(=N/NC(=O)CCc1ccccc1)c1ccco1	13.4% (active)
Cc1cc(C(=O)N/N=C/c2cc([N+](=O)[O-])cc(C)c2O)n[nH]1	-7.09% (inactive)
CCOc1ccc(N/C=C/C(=O)c2ccccc2)cc1	-12.3% (inactive)
CC1Cc2ccccc2N1CC(=O)Nc1ccc2c(c1)OC(F)(F)O2 (stereo not drawn)	-9.28% (inactive)
O=C(NC(Cc1c[nH]c2ccccc12)C(=O)N/N=C/c1ccc(Br)cc1)c1cccs1 (stereo not drawn)	19.7% (active)
O=C(CSc1ccc(-c2ccccn2)nn1)Nc1ccccc1	-2.4% (inactive)
COc1cc(/C=C2\CCCc3c2nc2ccccc2c3C(=O)O)cc(Cl)c1O	-0.18% (inactive)
CCCC1(C(=O)OCC)NC(c2ccc(N(C)C)cc2)C2C(=O)N(c3ccc4c(c3)OCCO4)C(=O)C21 (stereo not drawn)	17% (active)
O=C(NCc1ccccc1Cl)C1CCCN1S(=O)(=O)c1ccc(F)cc1 (stereo not drawn)	2.13% (inactive)
COCCN1C(=O)N(c2ccc(Cl)cc2)C(=O)C1CC(=O)Nc1cc(OC)cc(OC)c1 (stereo not drawn)	0.08% (inactive)
CCc1cccc(NC(=O)CCNS(=O)(=O)c2cccc3nonc23)c1	-1.5% (inactive)
CCOC(=O)N1CCN(Cc2nnc(-c3ccccc3Cl)o2)CC1	0.35% (inactive)
CCOc1ccc(NC(=O)c2cc(C)nc3ccccc23)cc1	-0.84% (inactive)
COc1ccc(Br)cc1CN(C)CC(=O)Nc1cc(Cl)cc(Cl)c1	-14.8% (inactive)
CCc1cc2c(SCC(=O)Nc3ncc(Cl)c(C)c3Cl)ncnc2s1	-1.41% (inactive)

Compound	Tm shift relative to glycine control
COC(=O)[C@]1(Cc2ccccc2)N[C@H](CN(C)S(=O)(=O)c2ccc(F)cc2)[C@@H]2C(=O)N(Cc3ccccc3)C(=O)[C@@H]21	0.82% (inactive)
CCOc1ccccc1NC(=S)C(=C([O-])c1ccc2c(c1)OCCO2)[n+]1ccc(CC)cc1	-1.27% (inactive)
O=C(O)c1cc(S(=O)(=O)N(Cc2ccccc2)c2cccc(C(F)(F)F)c2)ccc1Cl	2.79% (inactive)
Cc1c(NC(=O)c2cc(-c3ccc(Cl)s3)nc3ccccc23)c(=O)n(-c2ccccc2)n1C	1.05% (inactive)
CC1CN(c2cc(=O)n(-c3cccc(Br)c3)c(=O)[nH]2)CC(C)O1 (stereo not drawn)	0.6% (inactive)
NC(=O)CC[C@@H]1NC(=O)[C@H](CO)NC(=O)c2cc([N+](=O)[O-])cc(I)c2NCC[C@@H](C(N)=O)NC1=O	-0.81% (inactive)
S=C(NCCCc1ccccc1)Nc1ccc(Br)cc1	10.2% (active)
COc1ccc(CNC(=O)c2ccc(Br)s2)cc1OC	1.11% (inactive)
CC1(C)C/C(=C(/C#N)C(N)=O)CCO1	1.51% (inactive)
CCOc1ccc(N=C2NC(=O)S/C2=C\c2ccc(O)cc2)cc1	15.1% (active)
Cc1ccc(Oc2nc3ccccc3n3c(C)nnc23)cc1	12.7% (active)
N/C(=N\S(=O)(=O)c1cc(C(F)(F)F)cc(C(F)(F)F)c1)c1cccs1	-1.45% (inactive)
O=C(CNC(=O)Cc1ccccc1)N=Nc1c(O)[nH]c2ccc(Br)cc12	-9.04% (inactive)
CCN(CC(=O)Nc1ccc(S(=O)(=O)N2CCCC2)cc1)CC(=O)Nc1cccc(OC)c1	0.48% (inactive)
COc1cc2ccccc2cc1C(=O)Nc1ccccc1C	3.64% (inactive)
Nc1nonc1-n1nnc(C(=O)N/N=C/c2cc(Br)ccc2O)c1CSC1=NCCS1	11.5% (active)
CCOc1ccc(NC(=O)CCNC(=O)c2ccc(Br)cc2)cc1	-4.23% (inactive)
Cc1ccc2nc(-c3ccc(NC(=O)c4cccnc4)cc3)oc2c1	24% (active)
